Screening results: PubChem BioAssay, National Center for Advancing Translational Sciences (NCATS)
Tb PYK inh: T. brucei pyruvate kinase inhibition; TbPYK enzyme, Kinase-Glo Plus ATP luminescence, 45 min; Potency, µM (titrated, usually from 76.8 µM), for inactives: at the top dose activity, negative = inhibition, most hits filed as inhibitors; actives 0.12% (n = 410,000); AID 624173; note: potency is the fitted concentration of half-maximal effect; nearly all actives have a fitted effect of over 50% in size
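Readout: single end-point luminescence (Kinase-Glo Plus, 10 min). Reaction conditions were TbPYK/substrate plus 130 uM ADP, 45 min at RT, pH 7.2 TEA buffer. No-enzyme wells served as controls, and data were normalized before concentration-response fitting.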
VACV Venus inh: inhibitors of vaccinia virus (Venus reporter) | Vaccinia virus Venus reporter expression, fluorescence | Potency, µM (titrated, usually from 36.5 µM), for inactives: at the highest dose activity change, negative = inhibition, usual class: inhibitors | actives 0.46% (n = 330,000); calls by dose curve; tested in A549 cells; note: potency is the fitted concentration of half-maximal effect; nearly all actives have a fitted effect of over 30% in size
HCMV inh: inhibitors of human cytomegalovirus; activity change, negative = inhibition, % at 57.5 µM; HFF cells, HCMV-luciferase reporter, 72 h; active compounds read low; actives 4.5% (n = 410,000); AID 1259415; in the data active = activity change below about -60%; inconclusive = no clear call, values can overlap the other calls; inactive = above about -39%
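Cell-based, HFFs, 1000 cells/well, 16 h 37C; cpds in DMSO + HCMV-luc, MOI 1 PFU/cell; 72 h 37C; OneGlo luminescence after 5 min RT; norm. to buffer vs Salinomycin 10uM.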
LmPK inhibitor: blocks Leishmania mexicana pyruvate kinase activity. Q27686. AID 1721. actives 0.37% (n = 290,000). Potency, µM (highest dose often 57.5 µM), for the others: top-dose activity change, negative = inhibition, most hits filed as inhibitors. purified LmPK, Kinase-Glo ATP luminescence, 1 h; note: potency is the fitted concentration of half-maximal effect
Target sequence (Q27686 whole entry, looked up): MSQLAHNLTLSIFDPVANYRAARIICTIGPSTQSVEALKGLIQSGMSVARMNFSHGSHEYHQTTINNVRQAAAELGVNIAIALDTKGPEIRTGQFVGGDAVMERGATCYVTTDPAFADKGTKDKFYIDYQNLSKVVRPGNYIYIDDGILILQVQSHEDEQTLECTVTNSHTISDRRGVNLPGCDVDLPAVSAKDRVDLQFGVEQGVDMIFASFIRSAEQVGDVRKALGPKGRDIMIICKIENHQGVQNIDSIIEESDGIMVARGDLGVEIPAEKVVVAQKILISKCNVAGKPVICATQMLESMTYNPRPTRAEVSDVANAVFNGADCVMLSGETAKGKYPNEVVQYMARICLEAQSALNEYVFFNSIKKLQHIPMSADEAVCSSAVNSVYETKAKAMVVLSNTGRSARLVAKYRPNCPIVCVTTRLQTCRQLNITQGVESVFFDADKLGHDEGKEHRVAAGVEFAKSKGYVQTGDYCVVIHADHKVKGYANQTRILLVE
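qHTS format; LmPK 0.1 nM; substrates PEP 0.5 mM and ADP 0.1 mM. One-hour room-temperature incubation, then coupled luciferase luminescence; 0.5 nM enzyme wells mark activation.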
Vaccinia mCherry: vaccinia inhibition (mCherry reporter) | Vaccinia virus mCherry reporter infection, fluorescence | Potency, µM (titrated, usually from 36.5 µM), for the others: at the top dose activity change, negative = inhibition, usual class: inhibitors | actives 0.63% (n = 310,000) | AID 720579; calls by dose curve; tested in A549 cells; note: potency is the fitted concentration of half-maximal effect; nearly all actives have a fitted effect of over 35% in size
* = called active by the depositor; i = inactive; ? = inconclusive; / = not tested or not shown; [ ] = remark or other dose. In the library only some 5% were active in any assay of this set; here they are far more common. Unless noted, calls come from the whole dose curve; as a rule, active = well fitted curve in the direction sought with a large enough effect; inconclusive = small, poorly fitted or top-dose-only effect, or another doubt; inactive = no such curve, though single readings can be large; an effect the other way counts as inactive or inconclusive. % is set by controls: 0 for no effect and ±100 for the full control effect.

SMILES	Tb PYK inh	VACV Venus inh	HCMV inh	LmPK inhibitor	Vaccinia mCherry
CC(C)(O)C1Cc2cc(/C=C/C(=O)O)c(O)cc2O1 (stereo unspecified)	?	-5%	-17	28µM*	i
CN(C)CCCn1c(SCC(=O)N2c3ccccc3Sc3ccccc32)nc2ccccc2c1=O	-6%	14µM*	-99*	3%	?
Cn1c(=O)c2[nH]c(CCCCCc3nc4ccccc4[nH]3)nc2n(C)c1=O	-8%	-21%	6	/	-7%
Cc1ccc(F)cc1NC(=O)CN1CCN(Cc2ccccc2)CC1	1%	/	-18	1%	/
Cn1c(SCCCC(=O)c2ccc(F)cc2)nnc1-c1ccncc1	-6%	2%	-33	9%	/
Cc1cccc(C(=O)N[C@H](C(=O)Nc2nc(C)cs2)C(C)C)c1	0%	-5%	47	-3%	-13%
CC(C)c1ccc(N2C(=O)/C(=C/N(C)C)SC2=S)cc1	-17%	/	-60*	?	/
CCOCN(C(=O)Cn1c(CC(C)C)nc2ccccc21)c1c(C)cccc1CC	-1%	-7%	-62*	/	7%
CCOc1ccccc1N(CC(=O)Nc1ccc(OC)c(Cl)c1)S(=O)(=O)c1ccccc1	-16%	-6%	-62*	/	-16%
CC(C)Oc1ccc(CCc2nnc(SC(C)C(=O)O)n2-c2ccccc2)cc1 (stereo unspecified)	-7%	-4%	-6	4%	i
CCOc1ccc(S(=O)(=O)NCCc2sc3nc(-c4ccc(F)cc4)nn3c2C)cc1	47%	?	?	/	?
O=C(/C=C\Nc1ccc2c(c1)OCO2)c1cccs1	?	-16%	-12	11µM*	-20%
O=C(N/N=C/c1ccc(-c2ccc(S(=O)(=O)Nc3ncccn3)cc2)o1)c1cc2ccccc2cc1O	-3%	-11%	-101*	20%	3%[1.46 µM]
Clc1ccc(OCCCNCc2ccccc2)c(Br)c1	12%	-17%	-13	3%	-27%
CCCCCCC[N+](CC)(CC)CCCCc1ccc(Cl)cc1	-12%	-20%	-101*	/	-7%
O=C(N/N=C\c1cc(Br)ccc1O)c1ccc(S(=O)(=O)N2CCCCC2)cc1	1%	?	-100*	1%	5µM*
COc1ccc(-n2nc3c(c2NC(=O)COc2cccc(OC)c2)CS(=O)(=O)C3)cc1	-11%	-7%	19	-14%	i
c1ccc(Nc2ccc(NCCc3c[nH]c4ccccc34)cc2)cc1	/	/	25	/	/
COc1ccc(C(=O)OCCNC(=O)c2ccncc2)cc1OC	1%	-16%	-13	-1%	i
Cc1ccc(N2C(=O)N3[C@H](c4ccc(Br)cc4)[C@@H]4C(=O)N(C(C)(C)C)C(=O)[C@@H]4[C@]3(C)C2=O)cc1	-2%	-8%	-85*	-2%	i
O=C(Nc1ccc(CN2CCOCC2)cc1)c1ccc(-c2ccc(Cl)cc2Cl)o1	2%	?	-65*	-2%	-9%
CCn1nc(C)cc1C(=O)N1CCC2(CC1)c1ccccc1[C@@H](NC(=O)c1cccnc1)[C@@H]2O	/	-2%	/	/	-8%
CC(=O)Nc1c(O)cc(Br)c2nonc12	/	-3%	/	/	0%
COc1ccc(Cn2c(C(=O)O)c(CNCc3ccc(C)o3)c3ccc(C)cc32)cc1	-1%	-19%	-38	/	-15%
CNC(=O)COC(=O)c1ccccc1C(=O)c1ccc(Cl)c([N+](=O)[O-])c1	1%	?	-100*	8%	?
SMILES	Tb PYK inh	VACV Venus inh	HCMV inh	LmPK inhibitor	Vaccinia mCherry
C=CCNC(=O)Nc1ccc(F)c(Cl)c1	1%	/	-94*	-1%	/
O=CNc1cc(-c2cccc(F)c2)cn2c(-c3ccc(F)cc3)cnc12	3%	-14%	?	/	?
CC(C)CS(=O)(=O)c1oc(-c2ccc(F)cc2)nc1S(=O)(=O)c1ccccc1	-2%	-12%[7.34 µM]	-100*	/	-21%[7.34 µM]
Cc1ccc(S(=O)(=O)CCc2nc3ccccc3[nH]2)cc1	-3%	-11%	-69*	-4%	-6%
COc1cccc(C(O)c2nc(-c3ccncc3)cs2)c1 (stereo unspecified)	1%	?	-76*	/	?
COc1ccc(-c2cc3nc(-c4ccccc4)cc(N4CCCC(O)C4)n3n2)cc1 (stereo unspecified)	6%	?	-30	1%	13µM*
COc1ccc(-c2c[n+]3c(n2-c2ccccc2)SCC3)cc1OC	-6%	5%	?	4%	i
CCOC(=O)C1CCCN(C(=O)c2ccc(Cn3c(=S)[nH]c4cc(C(=O)OC)ccc4c3=O)cc2)C1 (stereo unspecified)	-14%	8%	48	1%	i
COc1ccc(CSCCc2n[nH]c(=S)n2-c2ccccc2)cc1C	?	-20%	-26	1%	?
CC(=O)c1ccc(NC(=O)c2cc3c(=O)oc4ccc(C)cc4c3s2)cc1	-9%	2%	-93*	/	-2%
Cc1cc2oc(=O)cc(CN3CCN(C/C=C/c4ccccc4)CC3)c2cc1O	/	/	-20	8%	/
CC1=C(C(=O)NCc2ccccc2Cl)C2(CCCCCC2)OC1=O	-8%[15.4 µM]	-3%	0	/	i
COc1cccc(NC(=O)/C=C/c2ccccc2[N+](=O)[O-])c1	-30%	-28%	77	?	-21%
CCCN1C(=O)c2cc(C(=O)NCCc3cccc(C)c3)ccc2C1O (stereo unspecified)	2%	-2%	-5	3%	i
COc1ccc(Cc2n[nH]c(=S)n2-c2ccc3c(c2)OCCO3)cc1	?	-3%	?	-25%	i
COc1ccc(NC(=O)Nc2ccc3nc([C@@H]4O[C@H](CO)[C@@H](O)[C@H](O)[C@H]4O)[nH]c3c2)cc1OC1CCCC1	-2%	6%	-16	/	39%
Fc1ccc(-c2cc(-c3ccc(F)cc3)c3c(n2)-c2cc(F)ccc2OC3)cc1	9%	-7%	12	/	-8%
CC1(C(=O)Nc2nccs2)CCN1C(=O)CC(c1ccccc1)c1ccccc1 (stereo unspecified)	1%	-4%	-102*	/	12%
CCCCCCCC(=O)N/N=C(\C)c1ccc(O)cc1O	-11%	-16%	-70*	3%	-28%
CC1=C(C#N)CCC(=O)N1Cc1ccc(C)cc1	-2%	6%	28	-3%	/
O=C(O)c1ccc(NC2=C/C(=N/S(=O)(=O)c3cccs3)c3ccccc3C2=O)cc1	-10%	8%	-24	/	-6%
CCN(C1CCCCC1)S(=O)(=O)c1cc(C)ccc1OC	-3%	/	-29	3%	/
Cc1ccc(NC(=O)CCn2cnc3ccccc3c2=O)cc1	5%	0%	-14	-2%	-9%
CCCCn1nc2cc(C(=O)NCc3ccccc3)ccc2c1OCC	2%	-19%	-8	-4%	-14%
COc1ccc(NC(=O)c2ccc([N+](=O)[O-])o2)cc1	-8%	?	-101*	-25%	?
OCCNc1ncnc2c1ncn2[C@H]1CN(Cc2ccc3c(c2)OCO3)C[C@@H](CO)O1	-4%	-2%	32	/	-6%
CNC[C@H](Cc1ccccc1)NC[C@@H](Cc1cccc2ccccc12)NCCc1ccc(C)cc1	4%	14µM*	?	3%	?
